Compounds with a hit are over-represented: about 19% of the library has one in this group of screens.
IL1B secr inh: qHTS for Inhibitors of Inflammasome Signaling: IL-1-beta AlphaLISA Primary Screen. THP-1 LPS/ATP IL-1B secretion, AlphaLISA, 16 h; active compounds read low. actives 4.7% (n = 360,000). activity change, % at 57.5 µM; in the data active means activity change below about -50%; inconclusive means mostly about -30% to -49%; further: on the % scale 0 is the no-effect control and ±100 the full control effect
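Secreted IL-1B measured by AlphaLISA bead assay after 16 h compound exposure of THP-1 cells; compounds (final up to 57.5 uM) added 1 h before LPS (250 ng/mL) and ATP (1.25 mM) stimulation; lower signal means less secretion.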
DT40 TDP1 CPT: qHTS for Inhibitors of human tyrosyl-DNA phosphodiesterase 1 (TDP1): qHTS in cells in presence of CPT; chicken DT40 Tdp1-/-;hTDP1 cells + 20 nM CPT, ATP luminescence, 48 h; Potency, µM (doses to about 46.2 µM), for inactives: top-dose activity change, negative = growth inhibition, actives largely listed as inhibitors; actives 12% (n = 420,000); further: potency means the concentration at half of the fitted maximal effect; on the % scale 0 is the no-effect control and ±100 the full control effect; nearly all actives have a fitted effect of over 55% in size
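Chicken DT40 Tdp1-/- cells complemented with human TDP1, 400 cells/well, exposed to compounds plus 20 nM camptothecin for at least 48 h at 37 C; viability read as ATP content by CellTiter-Glo luminescence.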
TDP1 cell noCPT: qHTS for Inhibitors of human tyrosyl-DNA phosphodiesterase 1 (TDP1): qHTS in cells in absence of CPT | Potency, µM (doses to about 46.2 µM), for inactives: at the highest dose activity change, negative = growth inhibition, most hits filed as inhibitors | DT40 Tdp1-/- hTDP1 cells, no CPT, ATP luminescence, 48 h | actives 15% (n = 420,000) | AID 686978, 2013; further: potency means the concentration at half of the fitted maximal effect; on the % scale 0 is the no-effect control and ±100 the full control effect; nearly all actives have a fitted effect of over 55% in size
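Luminescent ATP content (CellTiter-Glo) served as the growth readout. Knockout chicken DT40 cells expressing human TDP1 were exposed to compounds without camptothecin for a minimum 48 hr at 37 °C.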
ASM inhibitor: Inhibitors of Secretory Acid Sphingomyelinase (S-ASM): qHTS. Sphingomyelin phosphodiesterase (Homo sapiens), P17405. placental ASM, HMU-PC fluorogenic substrate, 60 min. Potency, µM (top dose mostly 57.5 µM), inactives show at the highest dose activity change, negative = inhibition, hits mostly inhibitors. actives 0.006% (n = 340,000); further: potency means the concentration at half of the fitted maximal effect
Target sequence (P17405 47-631 limits assumed): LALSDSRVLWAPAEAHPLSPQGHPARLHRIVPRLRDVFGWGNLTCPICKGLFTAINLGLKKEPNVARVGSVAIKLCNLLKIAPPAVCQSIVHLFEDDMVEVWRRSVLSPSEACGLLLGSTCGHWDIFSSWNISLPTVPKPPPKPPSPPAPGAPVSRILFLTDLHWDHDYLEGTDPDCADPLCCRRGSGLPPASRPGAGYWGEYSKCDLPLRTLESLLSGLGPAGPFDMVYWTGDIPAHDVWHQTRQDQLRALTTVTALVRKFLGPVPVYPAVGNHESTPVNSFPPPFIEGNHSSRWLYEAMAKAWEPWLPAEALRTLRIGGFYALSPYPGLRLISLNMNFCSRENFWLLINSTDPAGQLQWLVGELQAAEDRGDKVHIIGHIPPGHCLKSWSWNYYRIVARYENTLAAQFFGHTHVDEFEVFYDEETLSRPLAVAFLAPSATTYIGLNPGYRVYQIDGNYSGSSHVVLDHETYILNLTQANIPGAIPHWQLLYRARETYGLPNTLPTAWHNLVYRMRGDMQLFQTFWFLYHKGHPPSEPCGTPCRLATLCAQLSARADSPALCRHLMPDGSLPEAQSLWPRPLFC
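Fluorogenic HMU-PC substrate (9 uM final) is turned over by placental ASM in 60 min at 37 C after a 10 min compound preincubation. Reaction ended by alkaline stop (pH 10), with fluorescence read at 386/447 nm.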
HepG2 tox: qHTS for Inhibitors of TGF-b: Cytotox Counterscreen | Potency, µM (series often up to 46.1 µM), without a hit: at the top dose activity change, negative = cytotoxicity, hits mostly cytotoxic | HepG2 CAGA-GFP viability, ATP luminescence, 18 h | actives 0.76% (n = 410,000); further: potency means the concentration at half of the fitted maximal effect
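HepG2 CAGA-GFP cells (1000/well, DMEM with 1% FBS) received compound, then TGF-beta at 500 pg/mL final, and were incubated 18 hours at 37 degrees C. Viability was read by CellTiter-Glo luminescence. Media-only wells were set as complete cell-killing and DMSO as no toxicity.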
TGFb inhibitor: qHTS for Inhibitors of TGF-b | HepG2 CAGA-GFP TGF-b/SMAD3 reporter, GFP fluorescence, 18 h; TGF-beta stimulated, 500 pg/mL final | Potency, µM (top dose mostly 46.1 µM), inactives show at the top dose activity, negative = inhibition, usual class: inhibitors | actives 1.2% (n = 410,000); further: potency means the concentration at half of the fitted maximal effect; on the % scale 0 is the no-effect control and ±100 the full control effect; nearly all actives have a fitted effect of over 65% in size
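Inhibition was scored as loss of TGF-beta-induced (500 pg/mL final, 18 hours, 37 degrees C) GFP in HEPG2 cells carrying a CAGA-GFP reporter, in DMEM with 1% FBS. Well GFP was summed per cell; Activity was normalised to unstimulated and stimulated DMSO wells, then concentration-response fitting.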
An asterisk follows results filed as active; i = inactive; u = inconclusive; x = no result given; ! = a repeat was not active; [ ] = remark or other dose. Unless noted, the call rests on the fitted dose curve; in most records, active means well fitted curve in the direction sought with a large enough effect; inconclusive means small, poorly fitted or top-dose-only effect, or another doubt; inactive means no such curve, though single readings can be large; an effect the other way counts as inactive or inconclusive.

SMILES	IL1B secr inh	DT40 TDP1 CPT	TDP1 cell noCPT	ASM inhibitor	HepG2 tox	TGFb inhibitor
CN(Cc1ccc(Cl)cc1)C(=O)c1cc(S(=O)(=O)N2CCOCC2)ccc1N1CCCC1	-9	u	u	0%	-5%	-13%
COc1cc(/C=N/NC(=O)COc2c(C)cc([N+](=O)[O-])cc2C)ccc1OC(=O)c1ccccc1	62	13µM*	21µM*	-5%	-16%	-3%
Cc1c(C(=O)N(C)C)sc2c1c(=O)n(-c1ccc(F)cc1)c(=O)n2Cc1ccccc1C#N	x	-24%	-1%	x	-1%	-2%
C=CCN(CC=C)S(=O)(=O)c1ccc(NC(=S)NC(=O)c2ccco2)cc1	-21	u	18µM*	-4%	-32%	9%
CN(CCCCCCCCCCN(C)C(=O)Oc1cccc([N+](C)(C)C)c1)C(=O)Oc1cccc([N+](C)(C)C)c1	2	2.3µM*	0.82µM*	0%	-4%	5%
O=C(Nc1ccc(N2CCN(C(=O)c3cccs3)CC2)c(Cl)c1)c1ccco1	u	u	15µM*	-7%	-14%	-7%
Cc1cc(NC(=O)Nc2ccc3c(ccn3C)c2)sn1	-100*	u	u	-10%	-7%	13%
Cc1cc(C)c2c(n1)nn1c(C)c(CCC(=O)Nc3ccc(C)c(Cl)c3)c(C)nc21	x	-14%	u	x	-17%	x
Cc1ccc(S(=O)(=O)c2nc(S(C)(=O)=O)sc2N2CCCCC2C)cc1 (stereo unspecified)	-83*	u	u	-4%	-6%	-5%
CCOC(=O)c1sc2nc(C)nc(N3CCCCC3C)c2c1C (stereo unspecified)	30	u	u	-7%	-4%	-36%
Cc1cc(C)c(/C=C/c2onc(C)c2S(=O)(=O)N2CCC(C(=O)Nc3cccc(C)c3C)CC2)c(C)c1	x	5.2µM*	6.5µM*	x	-8%	0%
CCOC(=O)C1CCN(Cc2cc(=O)oc3cc(C)c(Cl)cc23)CC1	10	u	23µM*	-2%	-4%	4%
CCOc1ccc(-n2c(SCC(=O)Nc3cccc(Cl)c3)nc3c(oc4ccccc43)c2=O)cc1	x	8%	17%	x	-2%	-1%
Cc1ccc(NC(=O)CN2CCSc3ccc(S(=O)(=O)N4CCCC4)cc32)cc1C	x	x	x	x	0%	u
CN(C(=O)c1ccc(NC(=O)Cc2cccc(NC(=O)C3CCCN(C(=O)C4CC4)C3)c2)cc1)C1CCCC1 (stereo unspecified)	16	u	-29%	0%	4%	u
COC(=O)CC1Oc2ccc(C)cc2-n2cc(-c3ccc(C)cc3)nc21 (stereo unspecified)	x	16µM*	13µM*	x	-23%	u
Cc1cc(C)c(NC(=O)Nc2ccccc2)c(C)n1	4	-4%	10%	6%	-2%	-5%
COc1cccc(CNC(=S)Nc2ccc3c(c2)c(=O)n(C)n3Cc2ccc(F)cc2)c1	-9	u	-26%	x	7%	43%
COc1cccc(C(=O)C2CCCN(Cc3cccc(OCCO)c3)C2)c1 (stereo unspecified)	-2	17%	-17%	3%	-11%	3%
COc1ccc(CCNC(=O)CCc2cn(Cc3ccc(C)cc3)c3ccccc23)cc1OC	x	13µM*	15µM*	x	-22%	u
O=C(c1cc(Cl)cc(Cl)c1)N1CCN(c2cc(C(F)(F)F)nc3ccccc23)CC1	23	21µM*	12µM*	-2%	-24%	-12%
CCN(CC)CCNC(=O)C(=O)Nc1ccc2c(c1)N(S(=O)(=O)c1cccs1)CCC2	-22	15µM*	16µM*	1%	-10%	13%
O=C(COc1ccccc1[N+](=O)[O-])Nc1cccc(C(=O)Nc2ccccc2C(=O)O)c1	0	u	2%	-3%	-18%	-15%
OCCN1CCN(C(=S)c2ccc(Cl)c(Cl)c2)CC1	-11	18µM*	18µM*	-1%	-5%	0%
Cc1noc(-c2ccccc2OCC(=O)Nc2cccc([N+](=O)[O-])c2)n1	x	u	-29%	x	1%	-8%
SMILES	IL1B secr inh	DT40 TDP1 CPT	TDP1 cell noCPT	ASM inhibitor	HepG2 tox	TGFb inhibitor
COc1ccccc1CNC(=O)c1cc2c(-c3ccc(Cl)cc3)nn(C)c2s1	x	u	u	x	-17%	0%
O=C(Oc1cccc(OC(=O)c2ccco2)c1)c1ccco1	0	-3%	-12%	2%	-13%	-6%
CC(C)(C)C(=O)Nc1ccccc1-c1nc2ccccc2[nH]c1=O	18	11%	-5%	243%	7%	1%
COc1cccc(-c2nnc(NC(=O)c3ccco3)s2)c1	-7	-7%	u	-4%	0%	-2%
CCCCn1c(N)c(N(C)C(=O)C2CCCC2)c(=O)[nH]c1=O	19	25%	-20%	2%	2%	26%
Fc1ccc(NC(=S)N2CCOCC2)c(F)c1	4	0%	14%	1%	-3%	7%
CC(=O)Nc1cccc(-c2ccnc3c2CC(C)(C(=O)NCc2ccncc2)O3)c1 (stereo unspecified)	0	21µM*	18µM*	x	1%	1%
CCOC(=O)N1CCN(C(=O)CSc2nnc(-c3ccccc3OC)o2)CC1	-1	2%	-26%	1%	-4%	4%
O=C(CSc1nc2ccccc2n1Cc1cccc(F)c1)NCc1ccccc1	x	u	u	x	-25%	u
CCOC(=O)c1c(C)[nH]c(C(=O)OC(C(=O)N(C)C)c2ccccc2)c1C (stereo unspecified)	x	10µM*	10µM*	x	2%	15%
O=C(NCCN1C(=O)S/C(=C\c2ccc(OC(F)F)cc2)C1=O)C1=COCCO1	-1	8.2µM*	7.3µM*	-3%	-14%	0%
Cc1ccc(-c2nc3ccccc3[nH]2)cc1NC(=O)c1ccco1	-9	-25%	u	-3%	0%	0%

Compound activity deposited in PubChem by National Center for Advancing Translational Sciences (NCATS).
